High-throughput results deposited in PubChem by National Center for Advancing Translational Sciences (NCATS).
PLK1 PBD block = blocks phosphopeptide binding to human PLK1 polo-box domain; 360,000 tested, 2.8% active; P53350; Plk1 PBD binding of FITC phosphopeptide, fluorescence polarization; AID 720504; Potency, µM, without a hit: max response, negative = inhibition, hits mostly inhibitors; note: series mostly up to about 57 µM; % is set by controls: 0 for no effect and ±100 for the full control effect; nearly all actives have a fitted effect of over 65% in size
Target sequence (P53350 whole entry, looked up, the tested form may be a part): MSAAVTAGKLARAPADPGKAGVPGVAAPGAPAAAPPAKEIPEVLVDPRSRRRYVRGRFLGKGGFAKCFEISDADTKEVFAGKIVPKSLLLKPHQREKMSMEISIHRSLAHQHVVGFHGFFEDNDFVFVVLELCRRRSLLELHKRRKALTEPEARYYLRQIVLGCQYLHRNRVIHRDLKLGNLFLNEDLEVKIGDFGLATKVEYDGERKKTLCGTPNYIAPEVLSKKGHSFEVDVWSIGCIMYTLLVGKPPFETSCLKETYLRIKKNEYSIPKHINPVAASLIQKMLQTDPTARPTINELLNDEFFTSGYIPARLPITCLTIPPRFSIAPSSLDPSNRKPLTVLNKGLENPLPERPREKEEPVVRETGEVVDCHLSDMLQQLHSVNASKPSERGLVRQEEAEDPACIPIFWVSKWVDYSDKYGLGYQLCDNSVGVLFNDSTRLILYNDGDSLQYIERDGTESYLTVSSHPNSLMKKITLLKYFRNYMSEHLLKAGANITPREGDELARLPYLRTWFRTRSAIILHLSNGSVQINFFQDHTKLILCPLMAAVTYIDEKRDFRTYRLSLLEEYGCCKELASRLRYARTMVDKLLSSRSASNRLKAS
ASM inhibitor = human S-ASM enzyme inhibition; placental ASM, HMU-PC fluorogenic substrate, 60 min; AID 504937; P17405; Potency, µM (series often up to 57.5 µM), for the others: top-dose activity change, negative = inhibition, usual class: inhibitors; 340,000 tested, 0.006% active
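qHTS format. ASM enzyme prepared from human placenta hydrolyses the fluorogenic substrate HMU-PC0 (9 uM final) over 60 min at 37 °C after a 10 min compound preincubation.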
Tb PFK inh = T. brucei PFK enzyme inhibition; Potency, µM (highest dose often 57.5 µM), for inactives: top-dose activity, negative = inhibition, hits mostly inhibitors; O15648; T. brucei PFK, ADP-Glo luminescence; 330,000 tested, 0.17% active;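 note: 0% = uninhibited 1x PFK enzyme wells and -100% = no-enzyme wells; nearly all actives have a fitted effect of over 60% in size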
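Luminescent ADP detection (ADP-Glo, two-step: ATP depletion then ADP-to-ATP conversion for luciferase) reported PFK activity after 45 min room-temperature reaction of 1.25 nM enzyme with 0.5 mM F6P and 0.1 mM ATP at pH 8.0.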
TDP1 inh = TDP1 (human) enzyme inhibition | recombinant TDP1, AlphaScreen DNA substrate cleavage | Potency, µM (highest dose often 130 µM), inactives show top-dose activity change, negative = inhibition, hits mostly inhibitors | 350,000 tested, 0.28% active; note: % is set by controls: 0 for no effect and ±100 for the full control effect; nearly all actives have a fitted effect of over 40% in size
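AlphaScreen read-out: signal falls as enzyme removes the 3' tyrosine-FITC from a 5'-biotinylated DNA oligo (15 nM, 5 min, RT). Enzyme was E. coli-made recombinant Tdp1 at 1 nM, exposed to compound for 15 min beforehand; beads 10 ug/ml, 10 min.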
Pin1 inh = blocks the human prolyl isomerase Pin1; 390,000 tested, 0.009% active; AID 504891; Q13526; Potency, µM (highest dose often 115 µM), without a hit: at the highest dose activity, negative = inhibition, usual class: inhibitors; Pin1 FP peptide displacement, HiFluor488, 10 min; active = well fitted inhibition curve with a large enough effect in the polarisation, with a control signal flat, not every such curve was filed as active; inconclusive = small, poorly fitted or top-dose-only effect, or effect the other way, or a change in a side signal; inactive = no such curve, though single readings can be large or run the other way; the % refers to the polarisation; note: % is set by controls: 0 for no effect and ±100 for the full control effect
Target sequence (Q13526 whole entry, looked up): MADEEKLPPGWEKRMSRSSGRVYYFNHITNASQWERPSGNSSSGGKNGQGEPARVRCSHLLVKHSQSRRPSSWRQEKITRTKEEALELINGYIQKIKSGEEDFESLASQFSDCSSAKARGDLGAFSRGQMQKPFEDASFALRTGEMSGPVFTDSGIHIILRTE
VDR inhibitor = vitamin D3 receptor (human) inhibition | P11473 | VDR-SRC2-3 peptide fluorescence polarization, 2 h | Potency, µM, without a hit: max response, negative = inhibition, actives largely listed as inhibitors | 400,000 tested, 0.93% active | AID 504847; note: % is set by controls: 0 for no effect and ±100 for the full control effect
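Measured by FP: displacement of SRC2-3 coactivator peptide from VDR by library compounds, following a two-hour ambient incubation.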
* = called active by the depositor; i = inactive; ? = inconclusive; · = no result given; [ ] = remark or other dose. In the library only some 3.1% were active in any assay of this set; here they are far more common. Unless noted, calls come from the whole dose curve; as a rule, active = well fitted curve in the direction sought with a large enough effect; inconclusive = small, poorly fitted or top-dose-only effect, or another doubt; inactive = no such curve, though single readings can be large; an effect the other way counts as inactive or inconclusive. Potency is the fitted concentration of half-maximal effect.

SMILES	PLK1 PBD block	ASM inhibitor	Tb PFK inh	TDP1 inh	Pin1 inh	VDR inhibitor
COc1cccc(-c2ccc3nnc(SCC(=O)N4CCCC4)n3n2)c1	-5.7%	22.0%	-14.2%	·	-9.7%	5.0%
CCOc1ccc(NC(=O)Cn2nnc(C(=O)NCc3ccco3)c2N)cc1	-2.8%	3.7%	2.5%	3.1%	-6.9%	3.3%
C1=C(c2ccc(-c3ccccc3)cc2)Nc2ncnn2C1c1ccco1 (stereo not drawn)	4.74µM*	41.6%	0.4%	5.9%	?	1.4%
c1ccc(-c2cn3nc(-c4ccccc4)c(-c4ccccc4)nc3n2)cc1	26.7µM*	i	0.5%	?	?	4.6%
COc1cc(-c2ccc3ncnc(NCc4ccc(C)o4)c3c2)cc(OC)c1OC	·	·	·	·	8.7%	·
CC1(C)Cc2ccccc2C(Nn2cnnc2)=N1	-1.9%	-4.7%	-1.0%	6.1%	2.8%	-11.3%
COC(=O)c1ccc(Cl)c(S(=O)(=O)N2CCCC2)c1	-3.3%	-0.5%	0.5%	8.2%	-7.7%	10.8%
COc1ccc(C(=S)N2CCN(c3cccc(Cl)c3)CC2)c(OC)c1	11.9µM*	-2.3%	0.9%	2.7%	13.0%	?
CCOC(=O)C(Cc1ccc(NC(=O)/C(=C/c2ccccc2)NC(=O)c2ccccc2)cc1)N1C(=O)c2ccccc2C1=O (stereo not drawn)	-0.5%	3.3%	-5.4%	-3.9%	-4.4%	0.5%
COc1ccccc1C(=O)Oc1ccc2c(c1)O/C(=C\c1ccncc1)C2=O	0.0%	-6.7%	0.0%	5.4%	?	35.5µM*
CC(=O)Nc1cccc(OCc2cccc(C3Nc4ccccc4C(=O)N3Cc3ccco3)c2)c1 (stereo not drawn)	·	·	·	·	51.7%	·
S=C(NCc1ccco1)NCc1ccco1	5.97µM*	2.2%	·	·	-2.5%	?
COc1ccc(Nc2cc(O)c3ncccc3c2)cc1	·	·	-5.1%	·	·	·
O=C1C(=O)c2ncccc2-c2cccnc21	·	·	·	·	·	1.26µM*
O=C(c1ccccc1O)N(Cc1cccs1)Cc1cccs1	·	·	·	-3.8%	-11.1%	·
CCCC(=O)NC(c1ccc(N(C)C)cc1)c1ccc2cccnc2c1O (stereo not drawn)	26.7µM*	3.1%	3.3%	·	-7.2%	-21.5%
Cc1ccccc1OCC(=O)NCC(=O)OCC(=O)c1ccc(-c2ccccc2)cc1	·	·	·	1.4%	-1.6%	-19.0%
COc1ccccc1C(=O)Nn1c(C2CCC2)nc2ccccc2c1=O	-9.4%	-1.0%	-6.1%	5.1%	5.2%	-8.8%
Cc1ccc(NC(=S)c2ccc3ccccc3n2)c(C)c1	13.4µM*	-5.8%	-28.0%	16.2%	-6.9%	79.4µM*
O=C1CN(S(=O)(=O)c2cccc(Cl)c2Cl)CCN1	-5.8%	-0.7%	-6.1%	-5.2%	-0.1%	-15.7%
O=C(CN1C(=O)CC(c2ccco2)Sc2ccccc21)Nc1ccccc1F (stereo not drawn)	-22.1%	18.7%	2.6%	2.6%	29.0%	79.4µM*
COc1ccc(C(=S)Nc2ccc(C)cc2)cc1	21.2µM*	-1.6%	-0.7%	0.0%	?	?
COc1cc(O)cc(OC)c1OC	·	·	·	2.6%[56.1 µM]	·	44.7µM*
COC(=O)C[C@H]1c2ccccc2C2=C(C[C@@H](C)[C@H]3C(=O)N(c4ccccc4)C(=O)[C@@H]23)N1C(=O)OC	·	·	·	16.1%[12.3 µM]	·	·
O=S(=O)(c1ccccc1)N1CCC[C@@]2(CCN(c3ccccc3)C2)C1	·	·	·	·	·	31.6µM*
SMILES	PLK1 PBD block	ASM inhibitor	Tb PFK inh	TDP1 inh	Pin1 inh	VDR inhibitor
CCOc1ccccc1NC(=O)CN1C(=O)COc2ccc(S(=O)(=O)N3CCCCC3)cc21	·	·	·	7.7%	?	-1.2%
O=C(CSc1nncn1-c1ccccc1)Nc1ccc(N2CCOCC2)cc1	2.67µM*	-2.4%	-0.8%	1.0%	-2.0%	?
COc1ccccc1NC(=O)CN1C(=O)COc2ccc(S(=O)(=O)N3CCCCCC3)cc21	29.9µM*	-2.1%	2.4%	7.4%	-1.6%	-16.8%
O=[N+]([O-])c1cccnc1N1CCC(c2cc(-c3ccc(Cl)cc3Cl)n[nH]2)CC1	10.6µM*	-12.2%	-3.4%	10.7%	-9.9%	-3.2%
CCOc1ccc2nc(NC(=S)N(C)C)sc2c1	18.9µM*	-2.1%	-5.1%	7.6%	3.5%	-22.7%
CCC(=O)N1CCc2cc(S(=O)(=O)CCC(=O)N3CCN(c4cccc(C)c4)C(C)C3)ccc21 (stereo not drawn)	·	·	·	2.3%	-0.9%	-28.2%
Cc1noc(C)c1S(=O)(=O)NCCc1csc2nc(-c3ccc(Cl)cc3)nn12	·	·	·	2.6%	?	8.9%
O=Cc1cccc(Br)c1	·	·	·	10.4%	·	·
CCc1ccc(Nc2n[n+](C)c(-c3ccc(C(=O)O)cc3)s2)cc1	·	·	3.5%	1.2%	·	·
Cc1cc(=O)oc2cc(OCc3ccc(C(=O)OCC(=O)NC4CCS(=O)(=O)C4)cc3)ccc12 (stereo not drawn)	-4.9%	53.0%	0.0%	8.91µM*	16.9%	3.7%
COc1ccccc1C(=O)Nc1ccc(-c2nc3cc(C)cc(C)c3o2)cc1	·	·	·	-2.2%[12.3 µM]	?	89.1µM*
CC1C(=O)N(Cc2cn(CCC3OCCO3)nn2)CCS(=O)(=O)N1Cc1ccc(-c2ccc(F)cc2)cc1 (stereo not drawn)	5.32µM*	·	·	·	·	·
COc1ccc(S(=O)(=O)NCc2cccs2)cc1	-3.2%	4.4%	?	22.4µM*	-1.4%	-2.6%
COc1ccc(CNc2ncnc3ccc(-c4ccoc4)cc23)c(OC)c1	·	·	·	·	·	39.8µM*
COCCNS(=O)(=O)c1ccc2c(c1)Cc1cc(S(=O)(=O)NCCOC)ccc1-2	18.9µM*	-0.2%	0.0%	4.5%	4.6%	?
CC(=O)Nc1ccc(SCc2ncc(-c3ccccc3)o2)cc1	13.4µM*	-0.5%	0.4%	2.0%	-3.8%	-9.5%
CCCCCCCCCCN1CCOCCOCCN(CCCCCCCCCC)CCOCCOCC1	·	·	·	4.3%	·	3.9%
Cc1cc(C)c2c(CC(=O)N(Cc3ccccc3)C3CCS(=O)(=O)C3)coc2c1 (stereo not drawn)	·	·	·	3.7%	13.3%	11.5%
CCOC(=O)c1cc(-c2ccc(F)cc2)n(CCC(=O)NC2CCC(C)CC2)c1C (stereo not drawn)	·	·	·	6.6%	0.9%	-4.8%
O=C(N/N=C/c1cccnc1)c1cccc(NC(=O)c2ccccc2Cl)c1	-6.3%	2.7%[11.5 µM]	2.4%	-10.0%	0.9%	3.7%
